Measured values taken from PubChem BioAssay (NCATS).
Records with an inconclusive call do not appear. Activity calls are given as the source filed them. Calls follow the shape of the dose curve; as a rule, active = well fitted curve in the direction sought with a large enough effect; inconclusive = small, poorly fitted or top-dose-only effect, or another doubt; inactive = no such curve, though single readings can be large; an effect the other way counts as inactive or inconclusive.

molecular target: Lysine-specific demethylase 5B (Homo sapiens) (UniProt Q9UGL1); assay: Optimization screen for KDM5B Histone Demethylases FDH coupled qHTS against the LOPAC library (AID 1347166); conditions: KDM5B demethylation, FDH-coupled NADH fluorescence (FDH is formaldehyde dehydrogenase); series mostly up to 57.5 µM; activity, negative = inhibition: at the top concentration; also: 0% is about no effect
Sequence (Q9UGL1 whole entry, looked up): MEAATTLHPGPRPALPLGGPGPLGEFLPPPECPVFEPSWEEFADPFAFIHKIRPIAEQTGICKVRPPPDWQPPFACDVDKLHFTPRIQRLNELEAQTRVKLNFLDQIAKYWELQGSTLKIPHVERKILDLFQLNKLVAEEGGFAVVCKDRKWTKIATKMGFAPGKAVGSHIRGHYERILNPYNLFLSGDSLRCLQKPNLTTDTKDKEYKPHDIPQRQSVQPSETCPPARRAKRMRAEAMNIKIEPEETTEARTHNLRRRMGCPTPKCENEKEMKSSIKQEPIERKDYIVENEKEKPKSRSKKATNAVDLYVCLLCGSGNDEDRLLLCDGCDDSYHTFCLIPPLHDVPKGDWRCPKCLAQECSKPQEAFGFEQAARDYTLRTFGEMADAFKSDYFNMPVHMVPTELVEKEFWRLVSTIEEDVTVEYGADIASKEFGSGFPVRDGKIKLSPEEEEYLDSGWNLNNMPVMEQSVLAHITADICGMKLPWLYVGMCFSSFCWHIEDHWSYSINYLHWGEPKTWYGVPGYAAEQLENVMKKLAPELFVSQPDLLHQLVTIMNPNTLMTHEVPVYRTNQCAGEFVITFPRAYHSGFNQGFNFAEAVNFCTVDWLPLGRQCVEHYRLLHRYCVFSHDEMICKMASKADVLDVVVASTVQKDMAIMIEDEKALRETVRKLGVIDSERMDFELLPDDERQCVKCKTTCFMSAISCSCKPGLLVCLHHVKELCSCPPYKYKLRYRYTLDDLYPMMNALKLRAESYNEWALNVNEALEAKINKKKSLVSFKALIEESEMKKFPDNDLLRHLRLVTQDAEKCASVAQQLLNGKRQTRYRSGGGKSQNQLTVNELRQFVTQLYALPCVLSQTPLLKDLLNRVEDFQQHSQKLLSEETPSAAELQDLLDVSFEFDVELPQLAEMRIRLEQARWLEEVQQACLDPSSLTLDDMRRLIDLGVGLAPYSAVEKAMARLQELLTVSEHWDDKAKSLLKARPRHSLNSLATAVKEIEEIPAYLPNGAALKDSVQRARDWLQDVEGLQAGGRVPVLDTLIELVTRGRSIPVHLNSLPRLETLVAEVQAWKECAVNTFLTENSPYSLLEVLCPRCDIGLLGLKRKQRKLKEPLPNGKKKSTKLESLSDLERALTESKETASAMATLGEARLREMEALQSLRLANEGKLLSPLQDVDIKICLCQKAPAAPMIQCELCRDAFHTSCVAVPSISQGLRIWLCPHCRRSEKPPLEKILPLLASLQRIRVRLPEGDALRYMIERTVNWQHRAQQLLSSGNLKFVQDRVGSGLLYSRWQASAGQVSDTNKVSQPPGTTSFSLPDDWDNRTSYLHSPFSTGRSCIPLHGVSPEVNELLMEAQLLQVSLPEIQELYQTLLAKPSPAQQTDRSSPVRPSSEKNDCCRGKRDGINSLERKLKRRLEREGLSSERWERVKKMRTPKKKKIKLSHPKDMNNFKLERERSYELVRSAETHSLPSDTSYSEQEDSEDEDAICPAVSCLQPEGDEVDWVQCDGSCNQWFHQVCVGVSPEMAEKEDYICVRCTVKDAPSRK
Summary of the method: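 KDM5BDeltaAP (200nM final) preincubated 10 min with compound, then 12.5uM H3K4Me3, 25uM a-ketoglutarate, ascorbate, Fe(II), NAD+ and FDH added; 50mM HEPES pH 7.5, 0.01% Tween-20. NADH fluorescence (340/450 nm) change over 30 min, room temperature.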

Row | Compound | activity, negative = inhibition
1 | COc1ccc2cc([S+]([O-])Cc3ncc(C)c(OC)c3C)nc2c1 | -14.5% (inactive)
2 | O=c1[nH]c(=O)n([C@H]2C[C@@H](O)[C@@H](CO)O2)cc1C=CBr | -2.81% (inactive)
3 | CN[C@H](CC(C)C)C(=O)N[C@H]1C(=O)N[C@@H](CC(N)=O)C(=O)N[C@@H]2C(=O)N[C@H]3C(=O)N[C@H](C(=O)N[C@H](C(=O)O)c4cc(O)cc(O)c4-c4cc3ccc4O)[C@H](O)c3ccc(c(Cl)c3)Oc3cc2cc(c3O[C@@H]2O[C@H](CO)[C@@H](O)[C@H](O)[C@@H]2O[C@H]2C[C@](C)(N)[C@H](O)[C@H](C)O2)Oc2ccc(cc2Cl)[C@H]1O | -5.55% (inactive)

tested on: not listed separately; assay: Vero cells viability qHTS for Zika virus inhibitors (AID 1347167); conditions: cytotoxicity counter-screen (Zika); series mostly up to 45.9 µM; activity change, negative = cytotoxicity: at the top concentration; also: % is scaled to controls: 0 for no effect and ±100 for the full control effect
Summary of the method: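 Counter-screen for cytotoxicity of hits from NS2B-NS3 protease qHTS. Overnight-attached cells (2.5 x 10^5 cells/mL, DMEM/4% FBS) were dosed in titration, incubated 24 to 48 hours, then assayed by CellTiter Glo.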

Row | Compound | activity change, negative = cytotoxicity
4 | C[C@H]1COc2c(N3CCN(C)CC3)c(F)cc3c(=O)c(C(=O)O)cn1c23 | -2.61% (inactive)
5 | CNC(=O)c1cccc(-c2ccc3c(N4CCOC[C@H]4C)nc(N4CCOC[C@H]4C)nc3n2)c1 | -1.49% (inactive)
6 | COc1ccc(S(=O)(=O)Nc2cc(-c3c(O)ccc4ccccc34)c(O)c3ccccc23)cc1 | -9.32% (inactive)
7 | CC(C)c1cc(C(C)C)c(CC(=O)NS(=O)(=O)Oc2c(C(C)C)cccc2C(C)C)c(C(C)C)c1 | -5.7% (inactive)
8 | Cc1ccc(-n2[nH]c(C)c(N=Nc3cccc(-c4cccc(C(=O)O)c4)c3O)c2=O)cc1C | -5.45% (inactive)
9 | c1cc(N[C@@H]2CCNC2)nc(-c2cnc3ccc(-c4cn[nH]c4)cn23)c1 | -3.03% (inactive)
